Experimental findings from PubChem BioAssay AID1347415 (National Center for Advancing Translational Sciences (NCATS), 2020) are described below.

The structures appear in SMILES notation. Results filed as inconclusive are left out. Values without a mark were called inactive. Calls of active or inactive are those of the source. Calls come from the whole dose curve; as a rule, active = well fitted inhibition curve with a large enough effect; inconclusive = small, poorly fitted or top-dose-only effect; inactive = no such curve, though single readings can be large or run the other way.

The nature of this assay: qHTS to identify inhibitors of the type 1 interferon - major histocompatibility complex class I in skeletal muscle: tertiary screen by RT-qPCR. The settings on record: C25cl48 human myoblasts, IFN-beta, HLA-B RT-qPCR, 24 h; series mostly up to 49.8 µM; activity change, negative = inhibition: at the top concentration. The source says: Assay Submitter (PI): Travis B. Kinder Ph.D. & James Inglese Ph.D. Assay Development and Screening Technology Laboratory (ADST) National Center for Advancing Translational Sciences (NCATS), Rockville, MD National Institute of Health (NIH), Bethesda, Maryland Idiopathic inflammatory myopathies, collectively referred to as myositis, are a group of rare autoimmune diseases characterized by skeletal muscle inflammation, weakness, and usually accompanied by systemic pathologies of the skin, lungs, or vasculature. Current immunosuppressive therapies and glucocorticoids are often not curative and are accompanied by harsh side effects, especially in children with juvenile myositis. We initiated a drug repurposing and development program to identify more targeted, less toxic therapeutics to treat myositis. Although its cause is not known, muscle from a subset of patients have an abundance of the inflammatory type 1 interferon (IFN) and a down-stream product major histocompatibility complex class I (MHC class I), which are both thought to contribute to damage and weakness. We conducted quantitative high throughput screening (qHTS) on 6,576 compounds (4,679 unique) through a series of cell-based assays to identify those that inhibit the IFN-stimulated expression of MHC class I in muscle precursor cells (myoblasts). The compound identification and evaluation strategy utilized a primary screen with reporter-tagged MHC class I in genome-engineered myoblasts, ATP content counter screen for viability, HLA-ABC immunofluorescence secondary screen, and HLA-B RT-qPCR tertiary screen. To determine if active compounds identified by qHTS in HLA-B HiBit reporter cells, and confirmed by HLA-ABC immunofluorescence, can inhibit the transcription of HLA-B mRNA, compounds were assayed by RT-qPCR. Briefly, 62 compounds identified from primary, counter, and secondary screening as inhibitory with minimal cytotoxicity were dispensed into 384-well plates using acoustic dispensing in a 6-point, 1:7 titration with a high final concentration of 10 uM. Normal immortalized human myoblasts C25cl48 were added to the plate with 4.0 ng/ml human IFN-beta for 24 hours, and cells were harvested and assayed by the Cells-to-Ct kit with TaqMan assays (Thermo Fisher).
PROTOCOL TABLE (as described by Inglese et al., 2007) SEQUENCE No. (e.g., 1, 2, 3, etc.); […] (e.g., Cells, Incubation, Reagent, etc.); VALUE; DESCRIPTION 0; Compounds; 150 nl; Follow-up compounds dispensed at 150 nl/well with Labcyte Echo 655 acoustic dispenser into one Corning white/clear bottom, high base TC 384-well plates (3765) 1a; Cells; 30 uL; Using a p200 manual pipette, seed 780 cells/well into 1 plate in 30 ul/well of iHSKM growth medium without dexamethasone into columns wells A1-A6. […]
Consider `OCCCNc1cc(-c2ccnc(Nc3cccc(Cl)c3)n2)ccn1`, for which the Potency was 0.116 µM (active). The same measure, in the same setting: the same measure for `COc1cccc2c1C(=O)c1c(O)c3c(c(O)c1C2=O)C[C@@](O)(C(=O)CO)C[C@@H]3O[C@H]1C[C@H](N)[C@H](O)[C@H](C)O1`: 1.04 µM (active); for `CN1CCN(c2cccc(Nc3nc4c(-c5ccc(S(C)(=O)=O)cc5)cccn4n3)c2)CC1`: 8.23 µM (active); for `Cc1[nH]c2ccccc2c1CCNCc1ccc(/C=C/C(=O)NO)cc1`: 0.0292 µM (active). The same measure, in the same setting: the same measure for `CCN(CC)Cc1ccc2cc(COC(=O)Nc3ccc(C(=O)NO)cc3)ccc2c1`: 4.13 µM (active); for `COc1ccc(-c2nc(N3CCOCC3)c3sc(CN(C)c4ncc(C(=O)NO)cn4)cc3n2)cn1`: 0.0232 µM (active); for `O=C(/C=C/c1ccc(CN(CCO)CCc2c[nH]c3ccccc23)cc1)NO`: 0.116 µM (active). As to `C[C@]12C=CC(=O)C=C1CC[C@@H]1[C@@H]2[C@@H](O)C[C@@]2(C)[C@H]1CC[C@]2(O)C(=O)CO`, the “activity change, negative = inhibition” value was -28.8%. On the same count and under the same terms, the same measure for `CC(=O)OCC(=O)[C@@]12OC(C)(C)O[C@@H]1C[C@H]1[C@@H]3C[C@H](F)C4=CC(=O)C=C[C@]4(C)[C@@]3(F)[C@@H](O)C[C@@]12C`: -29.4%; for `Cc1ccc(NC(=O)NCc2ccc3c(c2)CN(C2CCC(=O)NC2=O)C3=O)cc1Cl` (configuration not stated): -1.86%. As to `Cc1cc(O)c(-c2ccc([C@@H](C)CN(C)C)cc2)c2c1[nH]c(=O)c1sccc12`, the Potency was 0.0519 µM (active).

As to `C[C@H]1C[C@@H]2[C@H]([C@@H](O)C[C@@]3(C)[C@H]2CC[C@]3(O)C(=O)CO)[C@@]2(C)C=CC(=O)C=C12`, the “activity change, negative = inhibition” value is -18%. `CC(=O)c1cnc2ccc(-c3cc(Cl)c(O)c(Cl)c3)nc2c1NC1CCC(CN(C)C)CC1` (configuration not stated): the Potency was 0.116 µM (active). The same measure, in the same setting: the result for `CC(C)C[C@H](NC(=O)[C@H](CCc1ccccc1)NC(=O)CN1CCOCC1)C(=O)N[C@@H](Cc1ccccc1)C(=O)N[C@@H](CC(C)C)C(=O)[C@@]1(C)CO1` reads 1.84 µM (active); that for `c1cc(Nc2cc(C3CC3)[nH]n2)nc(Nc2ccc3nc[nH]c3c2)n1`, 0.654 µM (active).

Consider `C=CCNC1=C2C[C@@H](C)C[C@H](OC)[C@H](O)[C@@H](C)/C=C(\C)[C@H](OC(N)=O)[C@@H](OC)/C=C\C=C(/C)C(=O)NC(=CC1=O)C2=O`, for which the “activity change, negative = inhibition” value is -32.6%. For `Cc1nc(Nc2n[nH]c3c2CN(C(=O)N[C@H](CN(C)C)c2ccccc2)C3(C)C)c2sccc2n1`, the Potency was 1.84 µM (active). The same measure, in the same setting: the result for `C[C@@]12O[C@@H](C[C@]1(O)CO)n1c3ccccc3c3c4c(c5c6ccccc6n2c5c31)CNC4=O` reads 2.6 µM (active).

On to `Cc1ccc(-c2ncn(-c3ccc(Nc4nccc(-c5cccc(N6CCOCC6)c5)n4)cc3)n2)cn1`, for which the Potency was 1.46 µM (active).

As to `C=C1C(=O)O[C@@H]2[C@H]3O[C@]3(C)CCC=C(C)CC[C@@H]12`, the Potency was 16.4 µM (active).

With `NC(=O)c1cnc2[nH]ccc2c1NC1C2CC3C[C@H]1CC(O)(C3)C2` (some centres not stated), the Potency was 1.64 µM (active). Turning to `N#CCC1(n2cc(-c3ncnc4[nH]ccc34)cn2)CN(C2CCN(C(=O)c3ccnc(C(F)(F)F)c3F)CC2)C1`, the Potency was 3.68 µM (active). For `N#CCNC(=O)c1ccc(-c2ccnc(Nc3ccc(N4CCOCC4)cc3)n2)cc1`, the Potency was 23.2 µM (active). The same measure, in the same setting: the same measure for `OC1CCC(Oc2cccc3cnc(Nc4ccc5nc[nH]c5c4)nc23)CC1` (configuration not stated): 0.654 µM (active); for `N#CC[C@H](C1CCCC1)n1cc(-c2ncnc3[nH]ccc23)cn1`: 1.64 µM (active). Consider `CS[C@H]1SC[C@@H]2C(=O)N(C)[C@H](C(C)C)C(=O)OC[C@H](NC(=O)c3cnc4ccccc4n3)C(=O)N[C@H](C)C(=O)N(C)[C@H]1C(=O)N(C)[C@H](C(C)C)C(=O)OC[C@H](NC(=O)c1cnc3ccccc3n1)C(=O)N[C@H](C)C(=O)N2C`, for which the “activity change, negative = inhibition” value is -135%. As to `CC(=O)c1ccc2c(c1)c1cc(C(C)=O)ccc1n2CCNC(C)C`, the Potency is 1.84 µM (active). Same read-out and setting: the same measure for `Cc1cc(Nc2nc(N[C@@H](C)c3ncc(F)cn3)ncc2Cl)n[nH]1`: 4.13 µM (active); for `O=C(Nc1nc2cccc(-c3ccc(CN4CCS(=O)(=O)CC4)cc3)n2n1)C1CC1`: 18.4 µM (active); for `CN1CCN(Cc2ccc(NC(=O)Nc3ccc(Oc4cc(NC(=O)C5CC5)ncn4)cc3)cc2C(F)(F)F)CC1`: 0.146 µM (active).

`CC1=C(CO)C(=O)O[C@@H]([C@@H](C)[C@H]2CC[C@H]3[C@@H]4C[C@H]5O[C@]56[C@@H](O)C=CC(=O)[C@]6(C)[C@H]4CC[C@]23C)C1`: the Potency is 1.3 µM (active). Still for that read-out and setting: the result for `Cc1cc(Nc2cc(NC(=O)c3c(Cl)cccc3Cl)ccn2)nc(N)n1` reads 4.63 µM (active); that for `COc1cccc2c1C(=O)c1c(O)c3c(c(O)c1C2=O)C[C@@](O)(/C(CO)=N/NC(=O)CCCCCN1C(=O)C=CC1=O)C[C@@H]3O[C@H]1C[C@H](N)[C@H](O)[C@H](C)O1`, 4.63 µM (active); that for `CCS(=O)(=O)N1CCN(c2ccc(Nc3ncc(C(N)=O)c(NC4CC4)n3)cc2)CC1`, 5.83 µM (active). On to `Cc1ncsc1-c1ccc([C@H](C)NC(=O)[C@@H]2C[C@@H](O)CN2C(=O)[C@@H](NC(=O)COCCCOCCNC(=O)C[C@@H]2N=C(c3ccc(Cl)cc3)c3c(sc(C)c3C)-n3c(C)nnc32)C(C)(C)C)cc1`, for which the “activity change, negative = inhibition” value was -104%.

Turning to `Cc1ccc([N+](=O)[O-])cc1S(=O)(=O)N(C)/N=C/c1cnc2ccc(Br)cn12`, the Potency was 0.232 µM (active). `NC(=O)Nc1sc(-c2ccc(F)cc2)cc1C(N)=O`: the Potency was 10.4 µM (active).
